The AC50 is the midpoint of the concentration-response curve, whichever way the signal moves.

From PubChem BioAssay (EPA / NIEHS) come the findings set out here.

Experiment [1] is described as follows: BSK_3C_VCAM1: BioMAP Diversity Plus: 3C Assay for Vascular cell adhesion molecule 1 (VCAM1) Biomarker Activity (AID 2282999; active means hit-call score of the fitted dose curve at least 0.9, where 1 is the maximum; inactive means score below 0.9). To be noted: BioMAP 3C HUVEC, VCAM1 ELISA, cytokine-stimulated; actives raise or lower the signal. An outline of the steps:
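Human umbilical vein endothelial cells were dosed with compound for 24 h, after which cell-surface VCAM-1 was quantified by ELISA. Bidirectional curve fitting used DMSO as negative control and activity baseline.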
(In general: An ELISA detects its analyte on a solid surface through an enzyme-linked reagent.)

The nature of experiment [2]: BSK_4H_Eotaxin3: BioMAP Diversity Plus: 4H Assay for Eotaxin 3 Biomarker Activity (AID 2283000; active means hit-call score of the fitted dose curve at least 0.9, where 1 is the maximum; inactive means score below 0.9;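 on outcome: CCL26 protein level quantified by ELISA in parallel with SRB cytotoxicity check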). As to conditions: primary human endothelial cells (HUVEC); actives raise or lower the signal. An outline of the steps:
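HUVEC, 24 h post-dose, ELISA for Eotaxin-3/CCL26. Gain or loss of signal fitted bidirectionally vs DMSO baseline.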

Experiment [3] has as its target human Peroxisome Proliferator-activated Receptor delta (PPARd), PPARD (gene 5467) (UniProt Q03181). Nature of the experiment: ATG_PPARd_TRANS: Attagene TRANS-FACTORIAL HepG2 Assay for human Peroxisome Proliferator-activated Receptor delta (PPARd) (AID 2283002). A digest of the protocol: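 Multiplexed trans-activation format: HepG2 liver cells expressing exogenous NR-Gal4 chimeras and GAL4-UAS reporters were exposed for 24 h. Reporter mRNA was detected by RT-PCR with capillary electrophoresis fluorescence; activity fitted as gain of signal relative to DMSO.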

Read-out in experiment [4]: Intercellular Adhesion Molecule 1 (ICAM1), ICAM1 (gene 3383)
In words: BSK_3C_ICAM1: BioMAP Diversity Plus: 3C Assay for Intercellular Adhesion Molecule 1 (ICAM1) Biomarker Activity (AID 2283003; active means hit-call score of the fitted dose curve at least 0.9, where 1 is the maximum; inactive means score below 0.9). As to conditions: primary human endothelial cells (HUVEC); actives raise or lower the signal. A digest of the protocol: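 ICAM-1 levels measured by ELISA after HUVEC cultures in the 3C system had been dosed for 24 h. Gain or loss of signal relative to DMSO was fitted in both directions.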

Experiment [5] addresses human Retinoic Acid Receptor beta (RARb), RARB (gene 5915) (UniProt P10826). Nature of the experiment: ATG_RARb_TRANS: Attagene TRANS-FACTORIAL HepG2 Assay for human Retinoic Acid Receptor beta (AID 2283004). An outline of the steps:
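HepG2 cells transiently transfected with multiplexed GAL4-UAS reporter units expressing chimeric NR–Gal4 fusions; 24 h compound exposure. Reporter mRNA quantified by RT-PCR, 6-FAM labelling, HpaI digestion and capillary electrophoresis; gain-of-signal fitted against DMSO baseline.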

Experiment [6] deals with Retinoic acid receptor alpha (Homo sapiens) (UniProt P10276). Nature of the experiment: ATG_RARa_TRANS: Attagene TRANS-FACTORIAL HepG2 Assay for human Retinoic Acid Receptor alpha (RARa) (AID 2283005). An outline of the steps:
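HepG2 cells transiently transfected with multiple reporter units expressing chimeric RARα-GAL4 fusion, with GAL4-UAS-driven reporters. After 24 h compound exposure, reporter mRNA induction quantified by RT-PCR and capillary electrophoresis with fluorescent labeling; gain-of-signal fitted relative to DMSO control.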

Experiment [7] can be described thus: BSK_3C_Proliferation: Cell Proliferation Assessment in the BioMAP Diversity Plus: 3C Assay (AID 2283006; active means hit-call score of the fitted dose curve at least 0.9, where 1 is the maximum; inactive means score below 0.9;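 on AC50: potency may reflect either rise or fall in cell number versus DMSO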). To be noted: primary human endothelial cells (HUVEC). An outline of the steps: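 Read-out is total protein by SRB absorbance at 560 nm, taken as a proxy for relative cell number. Primary human umbilical vein endothelium cultured below confluence was dosed for 48 h, TCA-fixed and SRB-stained; curves were fitted bidirectionally versus DMSO.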

In experiment [8] the target is Peroxisome proliferator-activated receptor gamma (Homo sapiens) (UniProt P37231). In words: ATG_PPARg_TRANS: Attagene TRANS-FACTORIAL HepG2 Assay for human Peroxisome Proliferator-activated Receptor-gamma (PPARg) (AID 2283007). An outline of the steps: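 A TRANS-format multiplexed reporter assay measures activity of an exogenous chimeric NR-Gal4 protein in HepG2 cells. After 24 h of chemical exposure, reporter transcripts are amplified, fluorescently labelled and sized by capillary electrophoresis, with gain of signal scored against DMSO.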

Experiment [9] deals with Nuclear receptor subfamily 1 group I member 2 (Homo sapiens) (UniProt O75469). Nature of the experiment: ATG_PXR_TRANS: Attagene TRANS-FACTORIAL HepG2 Assay for human Pregnane X Receptor (PXR) (AID 2283008). An outline of the steps: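 HepG2 cells transiently transfected with multiple reporter units, here a PXR-GAL4 chimera driving a GAL4-UAS reporter; 24 h compound exposure. Reporter mRNA measured by RT-PCR, FAM labelling and capillary electrophoresis; gain of signal fitted against DMSO baseline.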

For experiment [10], the target named is human Retinoic Acid Receptor gamma (RARg), RARG (gene 5916) (UniProt P13631). Nature of the experiment: ATG_RARg_TRANS: Attagene TRANS-FACTORIAL HepG2 Assay for human Retinoic Acid Receptor gamma (RARg) (AID 2283009).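 On AC50: AC50 is for reporter induction above DMSO meaning RARg activation.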 A digest of the protocol:
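Transient transfection of HepG2 with multi-reporter constructs, then 24 h chemical treatment. Total RNA isolated, reverse-transcribed, PCR-amplified, fluorescently labelled and resolved by capillary electrophoresis; activity scored as mRNA induction versus DMSO.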

In experiment [11] the target is Retinoic acid receptor RXR-alpha (Homo sapiens) (UniProt P19793). Nature of the experiment: ATG_RXRa_TRANS: Attagene TRANS-FACTORIAL HepG2 Assay for human Retinoid X Receptor alpha (RXRa) (AID 2283012). A digest of the protocol: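 Transient transfection of human HepG2 with multiple GAL4-UAS reporter constructs; 24 h compound exposure; total RNA isolated, reverse-transcribed, PCR-amplified, 6-FAM labelled, HpaI-cut, resolved by capillary electrophoresis. Positive-direction fit versus DMSO.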

Experiment [12] deals with human Retinoid X Receptor beta (RXRb), RXRB (gene 6257) (UniProt P28702). Nature of the experiment: ATG_RXRb_TRANS: Attagene TRANS-FACTORIAL HepG2 Assay for human Retinoid X Receptor beta (RXRb) (AID 2283013). An outline of the steps: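 Transfect HepG2 with GAL4-UAS multi-reporter constructs (chimeric NR-Gal4, TRANS format); dose compound 24 h; isolate RNA, RT-PCR, FAM primer extension, HpaI digest; quantify by capillary electrophoresis; positive direction vs DMSO.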

Experiment [13] has as its target human Thyroid Receptor alpha (THRa1), THRA (gene 7067) (UniProt P10827). Nature of the experiment: ATG_THRa1_TRANS: Attagene TRANS-FACTORIAL HepG2 Assay for human Thyroid Receptor alpha (THRa1) (AID 2283014). An outline of the steps:
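HepG2 cells transiently transfected with multiplexed GAL4-UAS reporter units for exogenous chimeric THRa1-Gal4; reporter mRNA measured 24 h after dosing by RT-PCR, 6-FAM labelling, HpaI digestion and capillary electrophoresis. Gain-of-signal fitted versus DMSO baseline.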

Read-out in experiment [14]: E-selectin (Homo sapiens) (UniProt P16581)
Nature of the experiment: BSK_3C_Eselectin: BioMAP Diversity Plus: 3C Assay for Eselectin Biomarker Activity (AID 2283015; active means hit-call score of the fitted dose curve at least 0.9, where 1 is the maximum; inactive means score below 0.9;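 on outcome: cell surface E-selectin protein quantified by ELISA 24 h after dosing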). As to conditions: primary human endothelial cells (HUVEC); actives raise or lower the signal. A digest of the protocol: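 Primary human umbilical vein endothelial cells (3C system) were dosed with chemical and cell-surface E-selectin measured by ELISA 24 h later. Bidirectional curve fitting used DMSO as negative control and baseline.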

Read-out in experiment [15]: Monocyte Chemoattractant Protein-1 (MCP1), CCL2 (gene 6347)
In words: BSK_3C_MCP1: BioMAP Diversity Plus: 3C Assay for Monocyte Chemoattractant Protein-1 (MCP1) Biomarker Activity (AID 2283017; active means hit-call score of the fitted dose curve at least 0.9, where 1 is the maximum; inactive means score below 0.9). To be noted: primary human endothelial cells (HUVEC); actives raise or lower the signal. An outline of the steps:
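Primary human umbilical vein endothelial cells (3C system) were exposed to test chemical for 24 h, after which MCP-1 was quantified by ELISA. Activity was fitted bidirectionally against DMSO as negative control and baseline.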

Read-out in experiment [16]: Monocyte Chemoattractant Protein-1 (MCP1), CCL2 (gene 6347)
In words: BSK_4H_MCP1: BioMAP Diversity Plus: 4H Assay for Monocyte Chemoattractant Protein-1 (MCP1) Biomarker Activity (AID 2283018; active means hit-call score of the fitted dose curve at least 0.9, where 1 is the maximum; inactive means score below 0.9). As to conditions: primary human endothelial cells (HUVEC); actives raise or lower the signal. A digest of the protocol:
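ELISA read-out of MCP-1 from human vascular endothelial primary cells taken at 24 hours after compound exposure. Activity was fitted in both directions relative to DMSO, which served as negative control.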

Experiment [17] deals with human RAR-related Orphan Receptor gamma (RORg), RORC (gene 6097) (UniProt P51449). In words: ATG_RORg_TRANS: Attagene TRANS-FACTORIAL HepG2 Assay for human RAR-related Orphan Receptor gamma (RORg) (AID 2283011). An outline of the steps:
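Readout: reporter transcript induction (RT-PCR, fluorescent primer extension, capillary electrophoresis) after 24 h compound exposure of transiently transfected HepG2 cells carrying a RORg-Gal4 chimera and GAL4-UAS reporters; DMSO served as baseline, with increasing signal fitted.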

The target of experiment [18] is human RAR-related Orphan Receptor beta (RORb), RORB (gene 6096) (UniProt Q92753). In words: ATG_RORb_TRANS: Attagene TRANS-FACTORIAL HepG2 Assay for human RAR-related Orphan Receptor beta (RORb) (AID 2283010). A digest of the protocol: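 Readout is reporter-gene mRNA induction, detected as fluorescence after RT-PCR and capillary electrophoresis, fitted for gain of signal against DMSO controls. Transiently transfected HepG2 liver cells carrying GAL4-UAS reporter constructs were treated for 24 hours.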

Read-out in experiment [19]: Interleukin-1 alpha (IL1a), IL1A (gene 3552)
Nature of the experiment: BSK_BE3C_IL1a: BioMAP Diversity Plus: BE3C Assay for Interleukin-1 alpha (IL1a) Biomarker Activity (AID 2283016; active means hit-call score of the fitted dose curve at least 0.9, where 1 is the maximum; inactive means score below 0.9). To be noted: primary human bronchial epithelial cells; actives raise or lower the signal. An outline of the steps:
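BE3C primary human bronchial epithelium; cpd 24 h; IL-1a by ELISA; bidirectional fit vs DMSO; parallel SRB (0.1% SRB, 10% TCA fix, 560 nm) for cytotoxicity.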

“And” between values parts separate entries of the source, which are not always exact repeats. Equal values may be shown once. Records with an inconclusive call do not appear. A structure can be active in one record and inactive in another. The source made the active and inactive calls. How the source made its calls, unless noted: active means hit-call score of the fitted dose curve at least 0.9, where 1 is the maximum; inconclusive means response in the unintended direction; inactive means score below 0.9.

Chain of Peroxisome proliferator-activated receptor gamma (Homo sapiens) (P37231 whole entry, looked up, the tested form may be a part): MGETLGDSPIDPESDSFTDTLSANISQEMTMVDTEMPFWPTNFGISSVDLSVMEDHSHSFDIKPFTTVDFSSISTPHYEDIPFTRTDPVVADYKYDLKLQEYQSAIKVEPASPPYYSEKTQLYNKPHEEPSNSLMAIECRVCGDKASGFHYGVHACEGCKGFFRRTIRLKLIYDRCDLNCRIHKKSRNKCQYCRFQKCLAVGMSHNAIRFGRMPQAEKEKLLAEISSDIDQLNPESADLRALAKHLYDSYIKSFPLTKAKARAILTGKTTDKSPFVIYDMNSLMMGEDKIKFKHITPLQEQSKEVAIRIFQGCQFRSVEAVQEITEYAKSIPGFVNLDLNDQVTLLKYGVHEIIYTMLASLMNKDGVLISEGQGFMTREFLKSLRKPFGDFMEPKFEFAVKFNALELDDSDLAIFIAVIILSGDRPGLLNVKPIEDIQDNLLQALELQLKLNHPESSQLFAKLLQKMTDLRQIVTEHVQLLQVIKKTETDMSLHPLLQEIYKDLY
Chain of human Retinoic Acid Receptor gamma (RARg), RARG (gene 5916) (P13631 whole entry, looked up): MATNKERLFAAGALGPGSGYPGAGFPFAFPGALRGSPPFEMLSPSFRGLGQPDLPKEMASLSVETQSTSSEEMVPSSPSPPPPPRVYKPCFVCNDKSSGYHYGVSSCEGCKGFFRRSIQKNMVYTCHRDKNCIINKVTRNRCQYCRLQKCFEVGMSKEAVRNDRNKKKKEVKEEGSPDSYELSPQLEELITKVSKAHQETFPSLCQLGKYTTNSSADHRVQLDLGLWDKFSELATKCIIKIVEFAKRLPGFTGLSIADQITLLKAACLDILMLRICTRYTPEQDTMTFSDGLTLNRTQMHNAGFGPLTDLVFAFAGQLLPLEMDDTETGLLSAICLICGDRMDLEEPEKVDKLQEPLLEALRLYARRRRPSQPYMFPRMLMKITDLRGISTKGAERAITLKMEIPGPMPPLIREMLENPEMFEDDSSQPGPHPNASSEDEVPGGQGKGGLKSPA
Chain of human RAR-related Orphan Receptor gamma (RORg), RORC (gene 6097) (P51449 whole entry, looked up, the tested form may be a part): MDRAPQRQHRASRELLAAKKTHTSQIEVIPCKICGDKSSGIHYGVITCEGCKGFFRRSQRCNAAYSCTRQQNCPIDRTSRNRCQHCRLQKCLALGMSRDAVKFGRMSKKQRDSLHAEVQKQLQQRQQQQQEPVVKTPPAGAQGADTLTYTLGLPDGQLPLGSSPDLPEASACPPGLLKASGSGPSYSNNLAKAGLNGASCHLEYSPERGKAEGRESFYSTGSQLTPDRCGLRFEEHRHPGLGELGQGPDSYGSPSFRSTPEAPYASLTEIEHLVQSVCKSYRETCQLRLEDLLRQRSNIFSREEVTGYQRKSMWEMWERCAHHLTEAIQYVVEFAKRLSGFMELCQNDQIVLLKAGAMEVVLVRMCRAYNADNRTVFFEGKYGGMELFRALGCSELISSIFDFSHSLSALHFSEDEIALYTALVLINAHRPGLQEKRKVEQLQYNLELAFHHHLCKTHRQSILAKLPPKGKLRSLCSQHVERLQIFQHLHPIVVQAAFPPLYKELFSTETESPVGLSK
Chain of human Retinoid X Receptor beta (RXRb), RXRB (gene 6257) (P28702 whole entry, looked up, the tested form may be a part): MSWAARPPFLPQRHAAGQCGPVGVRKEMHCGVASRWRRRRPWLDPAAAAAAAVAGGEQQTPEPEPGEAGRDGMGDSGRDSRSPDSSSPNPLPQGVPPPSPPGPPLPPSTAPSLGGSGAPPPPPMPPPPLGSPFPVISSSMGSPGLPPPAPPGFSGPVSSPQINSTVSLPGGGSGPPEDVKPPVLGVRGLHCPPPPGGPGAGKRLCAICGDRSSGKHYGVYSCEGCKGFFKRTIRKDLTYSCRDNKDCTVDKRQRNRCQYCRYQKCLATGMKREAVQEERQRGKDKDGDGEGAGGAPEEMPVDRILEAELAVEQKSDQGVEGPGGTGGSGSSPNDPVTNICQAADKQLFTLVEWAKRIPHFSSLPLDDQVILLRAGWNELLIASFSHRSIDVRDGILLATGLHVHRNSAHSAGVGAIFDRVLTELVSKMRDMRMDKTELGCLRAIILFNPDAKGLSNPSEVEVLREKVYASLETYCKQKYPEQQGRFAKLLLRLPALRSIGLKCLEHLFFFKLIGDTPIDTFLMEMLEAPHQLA
Chain of Nuclear receptor subfamily 1 group I member 2 (Homo sapiens) (O75469 whole entry, looked up, the tested form may be a part): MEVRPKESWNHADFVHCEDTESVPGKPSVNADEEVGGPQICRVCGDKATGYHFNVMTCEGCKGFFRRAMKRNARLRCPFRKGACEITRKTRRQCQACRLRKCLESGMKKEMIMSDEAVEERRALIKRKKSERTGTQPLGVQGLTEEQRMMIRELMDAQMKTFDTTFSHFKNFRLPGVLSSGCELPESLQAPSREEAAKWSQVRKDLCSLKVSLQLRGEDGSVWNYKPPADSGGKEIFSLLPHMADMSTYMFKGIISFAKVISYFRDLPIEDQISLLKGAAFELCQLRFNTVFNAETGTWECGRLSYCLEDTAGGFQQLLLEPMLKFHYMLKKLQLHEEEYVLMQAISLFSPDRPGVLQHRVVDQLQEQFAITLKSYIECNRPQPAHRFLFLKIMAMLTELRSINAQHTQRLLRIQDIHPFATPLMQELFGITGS
Chain of E-selectin (Homo sapiens) (P16581 whole entry, looked up): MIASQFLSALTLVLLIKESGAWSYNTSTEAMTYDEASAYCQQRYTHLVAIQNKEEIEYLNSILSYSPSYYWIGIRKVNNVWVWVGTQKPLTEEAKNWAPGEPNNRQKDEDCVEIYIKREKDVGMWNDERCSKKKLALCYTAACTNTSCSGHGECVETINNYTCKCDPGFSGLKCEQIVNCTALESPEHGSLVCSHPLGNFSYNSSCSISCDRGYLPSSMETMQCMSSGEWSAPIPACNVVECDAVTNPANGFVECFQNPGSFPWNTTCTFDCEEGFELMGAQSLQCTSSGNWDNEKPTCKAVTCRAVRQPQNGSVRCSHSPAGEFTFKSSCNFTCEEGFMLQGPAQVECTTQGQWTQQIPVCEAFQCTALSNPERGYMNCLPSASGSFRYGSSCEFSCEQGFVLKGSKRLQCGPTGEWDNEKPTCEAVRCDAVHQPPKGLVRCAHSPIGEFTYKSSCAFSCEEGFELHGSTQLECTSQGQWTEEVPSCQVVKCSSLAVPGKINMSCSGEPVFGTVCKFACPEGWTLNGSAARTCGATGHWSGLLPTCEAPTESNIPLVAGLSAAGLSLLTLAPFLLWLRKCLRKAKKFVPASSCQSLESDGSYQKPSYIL
Chain of human Retinoic Acid Receptor beta (RARb), RARB (gene 5915) (P10826 whole entry, looked up, the tested form may be a part): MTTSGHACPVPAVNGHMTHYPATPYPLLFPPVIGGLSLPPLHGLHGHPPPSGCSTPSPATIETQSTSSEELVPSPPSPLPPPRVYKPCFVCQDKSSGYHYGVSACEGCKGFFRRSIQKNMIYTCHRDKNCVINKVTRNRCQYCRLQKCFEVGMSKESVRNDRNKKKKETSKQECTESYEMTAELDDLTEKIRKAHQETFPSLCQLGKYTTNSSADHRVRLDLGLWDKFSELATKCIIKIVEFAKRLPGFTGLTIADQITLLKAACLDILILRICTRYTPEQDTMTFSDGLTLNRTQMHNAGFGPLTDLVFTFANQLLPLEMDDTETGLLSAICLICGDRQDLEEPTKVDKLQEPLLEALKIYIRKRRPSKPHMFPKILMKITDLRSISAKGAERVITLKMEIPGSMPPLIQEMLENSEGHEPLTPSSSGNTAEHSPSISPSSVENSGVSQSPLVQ
Chain of human RAR-related Orphan Receptor beta (RORb), RORB (gene 6096) (Q92753 whole entry, looked up, the tested form may be a part): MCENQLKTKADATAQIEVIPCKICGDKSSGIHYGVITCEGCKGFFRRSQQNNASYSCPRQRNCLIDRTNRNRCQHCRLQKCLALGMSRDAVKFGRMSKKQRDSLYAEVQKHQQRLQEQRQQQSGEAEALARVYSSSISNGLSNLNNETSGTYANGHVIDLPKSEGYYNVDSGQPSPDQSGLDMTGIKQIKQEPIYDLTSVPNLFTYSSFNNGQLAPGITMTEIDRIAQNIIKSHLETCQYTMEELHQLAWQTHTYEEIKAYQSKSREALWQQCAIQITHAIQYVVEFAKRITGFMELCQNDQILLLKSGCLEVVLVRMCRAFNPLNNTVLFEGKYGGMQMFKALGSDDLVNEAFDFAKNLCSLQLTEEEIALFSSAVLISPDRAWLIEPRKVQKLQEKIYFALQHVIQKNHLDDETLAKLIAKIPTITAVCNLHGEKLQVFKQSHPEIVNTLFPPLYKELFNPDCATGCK
Chain of Retinoic acid receptor RXR-alpha (Homo sapiens) (P19793 whole entry, looked up, the tested form may be a part): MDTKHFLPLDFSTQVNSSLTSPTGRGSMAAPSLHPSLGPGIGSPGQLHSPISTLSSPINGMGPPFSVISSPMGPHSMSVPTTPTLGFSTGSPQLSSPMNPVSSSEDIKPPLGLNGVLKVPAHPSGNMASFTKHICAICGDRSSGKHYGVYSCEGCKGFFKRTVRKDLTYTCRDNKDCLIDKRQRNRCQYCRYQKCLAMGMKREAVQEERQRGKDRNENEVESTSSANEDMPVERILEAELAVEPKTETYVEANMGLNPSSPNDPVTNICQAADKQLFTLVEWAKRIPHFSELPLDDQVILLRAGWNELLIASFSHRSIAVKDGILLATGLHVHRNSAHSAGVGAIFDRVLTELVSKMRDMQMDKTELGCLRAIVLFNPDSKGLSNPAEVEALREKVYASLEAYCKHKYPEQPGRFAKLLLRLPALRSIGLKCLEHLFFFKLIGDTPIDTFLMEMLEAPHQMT
Chain of Retinoic acid receptor alpha (Homo sapiens) (P10276 whole entry, looked up, the tested form may be a part): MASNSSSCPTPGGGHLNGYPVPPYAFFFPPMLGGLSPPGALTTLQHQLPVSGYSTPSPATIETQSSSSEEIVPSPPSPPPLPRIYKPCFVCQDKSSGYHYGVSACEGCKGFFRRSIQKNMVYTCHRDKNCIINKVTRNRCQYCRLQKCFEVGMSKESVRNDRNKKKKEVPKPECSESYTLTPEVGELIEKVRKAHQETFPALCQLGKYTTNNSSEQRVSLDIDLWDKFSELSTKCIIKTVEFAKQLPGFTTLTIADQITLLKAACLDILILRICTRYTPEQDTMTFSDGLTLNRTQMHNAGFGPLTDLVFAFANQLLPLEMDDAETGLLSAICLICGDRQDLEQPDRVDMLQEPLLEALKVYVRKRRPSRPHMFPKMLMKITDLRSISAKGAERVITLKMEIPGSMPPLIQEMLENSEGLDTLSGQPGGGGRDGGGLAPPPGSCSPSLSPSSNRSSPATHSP

With `CCOC(=O)NCCOc1ccc(Oc2ccccc2)cc1`, the result in experiment [1], in [2], in experiment [3], in experiment [4], in experiment [5] and in [6] was inactive. Moreover, the call in experiment [9], in experiment [10], in experiment [11], in experiment [12] and in experiment [13] was inactive. Moreover, the AC50 in [7] was 20 µM (active); in [8] it was 19.3 µM (active); in experiment [14] it was 21.3 µM (active); in experiment [15], 28.5 µM (active); in experiment [16], 18.7 µM (active).

In the case of `CCCCOCCOCCOCc1cc2c(cc1CCC)OCO2`, the result in experiment [1], in experiment [2], in experiment [3], in experiment [4], in experiment [5] and in experiment [6] was inactive. Also, the outcome in experiment [10], in experiment [17], in experiment [11], in experiment [12], in [14] and in [15] was inactive. Also, in experiment [16], the result was inactive. The AC50 in experiment [7] was 24 µM (active); in [8], 16.9 µM (active); in experiment [9], 13.3 µM (active).

Consider `CC(C)(c1ccc(O)cc1)c1ccc(O)cc1`, for which the result in [1], in experiment [2], in [3], in experiment [4], in experiment [5] and in experiment [6] was inactive. Moreover, the outcome in experiment [7], in experiment [8], in [9], in experiment [10], in [18] and in experiment [11] was inactive. Further, the outcome in experiment [12], in [13], in experiment [14], in experiment [19], in [15] and in experiment [16] was inactive. The AC50 is 27.4 µM (active) in [7]; 14.2 µM (active) and 18.3 µM (active) and 25.8 µM (active) in experiment [8]; 0.00419 µM (active) in [12].

For `O=C(c1ccc(O)cc1O)c1ccc(O)cc1O`, the outcome in experiment [1], in [2], in experiment [3], in experiment [4], in [5] and in experiment [7] was inactive. Further, the outcome in experiment [9], in [10], in experiment [18], in [17], in [11] and in experiment [12] was inactive. Moreover, the result in [13], in [14], in experiment [19], in experiment [15] and in [16] was inactive. Also, the AC50 in experiment [8] is 49.1 µM (active) [middle of 4 runs].

As to `CC(C)CCCCCCc1ccc(O)cc1`, the AC50 in experiment [1] was 7.98 µM (active); in [2] it was 10.6 µM (active); in [4], 11.2 µM (active); in experiment [7], 4.54 µM (active); in [8], 11.1 µM (active); in experiment [10], 14.2 µM (active). In addition, the AC50 in [11] is 12.3 µM (active) [middle of 4 runs]; in experiment [14], 8.72 µM (active); in experiment [19], 26.7 µM (active); in experiment [15] it was 9.8 µM (active); in experiment [16] it was 7.07 µM (active). Besides, the compound was called inactive in experiment [3], in experiment [5], in experiment [6], in experiment [8], in experiment [10] and in experiment [18]. Further, in experiment [13], the call was inactive.

Turning to `CCC(C)OC(=O)N1CCCCC1CCO` (stereo not given), the result in experiment [1], in experiment [2], in experiment [3], in experiment [4], in experiment [5] and in experiment [7] was inactive. Besides, the call in [8], in experiment [9], in experiment [17], in experiment [11], in experiment [12] and in experiment [13] was inactive. Besides, the result in experiment [14], in [15] and in [16] was inactive. Also, the AC50 in [9] was 9.99 µM (active).
